Test results from PubChem BioAssay AID602233 (National Center for Advancing Translational Sciences (NCATS), 2012).
The campaign covered roughly 380,000 compounds. About 170 (0.045%) were called active. The sample as a whole holds a higher share of actives than the screen did. Values without a mark were called inactive. The call rests on the fitted dose curve; in most records, active means well fitted inhibition curve with a large enough effect; inconclusive means small, poorly fitted or top-dose-only effect; inactive means no such curve, though single readings can be large or run the other way.

Molecular target: Phosphoglycerate kinase, glycosomal (Trypanosoma brucei brucei) (UniProt P07378)
Test: qHTS Assay to Find Inhibitors of Phosphoglycerate Kinase; further: nearly all actives have a fitted effect of over 60% in size
Details: PGK/GAPDH coupled, Kinase-Glo luminescence, 60 min; series mostly up to 57.5 µM; activity change, negative = inhibition: at the top concentration
From the text: Several species of the Trypanosomatidae family of parasitic protozoans cause a spectrum of diseases throughout the tropical and subtropical world. Sleeping sickness, caused by two subspecies of Trypanosoma brucei, is endemic to areas of sub-Saharan Africa, while Chagas disease, a manifestation of Trypanosoma cruzi infection, is prevalent throughout Central and South America. In addition, many species of Leishmania are responsible for a range of cutaneous and visceral diseases, causing ulcers, destructive lesions and kalaazar, a lethal infection of the viscera. Collectively, these organisms infect 30 million people worldwide (~500 million live in endemic areas), and account for ~130,000 deaths annually. Given their debilitating and prevalent nature, trypanosomatid parasites impose a heavy medical, economic and social burden on entire populations, primarily in the developing world. The problem is further exacerbated by the fact that existing treatments have progressed little in the past 50 years, and current drugs show high toxicity and poor efficacy. […] Blood-stream stages of T. brucei are entirely dependent on glycolysis as a source of ATP, and the tricarboxylic acid cycle and oxidative phosphorylation are both repressed. Glycolysis in axenically cultured T. cruzi, representing the intracellular pathogenic stage, is also essential for these parasites. […] Previous studies have shown that the glycolytic enzyme, phosphoglycerate kinase (PGK), is a viable target for drugs to kill these parasites. […] NIH Molecular Libraries Probe Production Network [MLPCN] NIH Chemical Genomics Center [NCGC] MLPCN Grant: R03 MH093212 PI Name: Malcolm Walkinshaw, University of Edinburgh
3ul of substrate/PGK buffer (columns 1,2,5-48) are dispensed into Greiner white solid bottom 1536-well assay plates; columns 3-4 receive only TEA buffer as 0x PGK controls. Compounds are then transferred via Kalypsys pin tool equipped with 1536-pin array (10nl slotted pins, V&P Scientific, San Diego, CA). Following addition of compound, 1ul of GAPDH (100nM final concentration, all columns) is added to initiate the reaction (this upstream coupling enzyme is necessary for in-well production of PGK substrate, 1,3-bisphosphoglycerate (1,3-BPG), which is unstable and not commercially available). The plates are then incubated at room temperature for 60 minutes. Kinase-Glo Plus reagent is added (2ul) and plates incubated for 10 minutes, before being transferred to a ViewLux high-throughput CCD imager (PerkinElmer) wherein single end-point measurements of luminescence are acquired using a clear filter. All reagents are diluted in an assay buffer consisting of 100mM TEA (pH 7.6), 5mM MgCl2 and 0.01% Tween-20.
On the % scale 0 is the no-effect control and ±100 the full control effect.

Phosphoglycerate kinase, glycosomal (Trypanosoma brucei brucei), sequence (P07378 whole entry, looked up): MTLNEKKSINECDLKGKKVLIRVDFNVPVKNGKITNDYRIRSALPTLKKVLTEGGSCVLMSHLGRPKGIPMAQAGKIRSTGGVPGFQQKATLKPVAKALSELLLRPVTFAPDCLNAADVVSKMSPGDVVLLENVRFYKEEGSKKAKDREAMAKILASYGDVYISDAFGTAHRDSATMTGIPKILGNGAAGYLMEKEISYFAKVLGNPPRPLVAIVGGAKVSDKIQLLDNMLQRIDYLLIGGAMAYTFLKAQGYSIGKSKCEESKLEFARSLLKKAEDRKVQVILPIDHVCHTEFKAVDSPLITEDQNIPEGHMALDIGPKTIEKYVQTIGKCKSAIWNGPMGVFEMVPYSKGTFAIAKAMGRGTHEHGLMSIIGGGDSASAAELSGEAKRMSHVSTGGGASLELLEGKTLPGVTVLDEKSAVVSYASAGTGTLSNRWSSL

SMILES	activity change, negative = inhibition	outcome
COc1ccc(-c2c(C)nn3c(N4CCC(C(=O)NCCC(C)C)CC4)cc(C)nc23)cc1OC	0.974%	
CCOc1ccccc1NC(=O)Cn1c2ncccc2c(=O)n1-c1ccc(C)c(C)c1	-2.74%	
Cc1cc(C)c(NC(=O)c2cc3sc(Cl)cc3n2C)c(C)c1	5.73%	
COc1ccccc1CNC(=O)c1ccccc1NC(=O)c1nsc2ccccc12	-6.03%	
CSc1ccc(CCNC(=O)c2cc(C)nc3c2c(C)nn3-c2cccc(F)c2)cc1	-6.82%	
COc1ccc(CCNc2ncnc3onc(-c4ccc(Cl)cc4)c23)c(OC)c1		inactive
COc1ccc(S(=O)(=O)NCCSc2nnnn2-c2ccccc2)cc1	-2.3%	
CCCN1CN=C(NS(=O)(=O)c2ccc(NC(C)=O)cc2)NC1	-8.9%	
CCOc1ccc(NC(=O)c2c(NC(=O)Cc3ccccc3)sc3c2CCCCC3)cc1	5.92%	
Cc1cc(C)c(/C=C/c2onc(C)c2S(=O)(=O)N2CCC(C(=O)Nc3ccc(Cl)cc3C)CC2)c(C)c1	1.64%	
COc1ccccc1CNC(=O)c1ccc(-n2c(C)cc3c2CCCC3)cc1	3.07%	
O=C(CSc1ncc(CO)n1Cc1ccc(F)cc1)NCc1ccco1	-6.21%	
Cc1ccc(-n2nc(CO)c(C(=O)NCCc3ccccc3)n2)cc1	-11.4%	
Cc1ccccc1C(=O)Nc1nnc(S(=O)(=O)N(C)c2ccc(Cl)cc2)s1		inactive
COc1ccc(-c2cn3c(n2)sc2cc(C(=O)Nc4ccc(F)cc4)ccc23)cc1	-9.23%	
CCCCOc1ccc(NC(=O)c2cc3c(n(-c4ccc(Cl)cc4)c2=O)CCCC3=O)cc1	-0.531%	
CCOC(=O)C1CCCN(S(=O)(=O)c2cc(-c3cc(C)no3)ccc2OC)C1 (centres undefined)	-9.52%	
Cc1c(C(=O)N(C)C)sc2c1c(=O)n(-c1ccc(F)cc1)c(=O)n2CC(=O)N(C)c1ccccc1	8.29%	
Cc1nn2c(=O)cc(COC(=O)c3ccccc3NC(=O)COc3ccccc3C)nc2s1	0.156%	
COc1ccc(-c2cn3c(C)c(C(=O)Nc4cc(C)cc(C)c4)sc3n2)cc1	-0.686%	
COc1cccc(NC(=O)c2ccc3nc(CCc4ccccc4)oc3c2)c1		inactive
O=C1CCCc2cc(S(=O)(=O)N3CCCC(C(=O)NCc4ccccc4)C3)ccc2N1 (centres undefined)	6.57%	
CCOc1ccccc1NC(=O)Cn1c(=O)n(Cc2ccco2)c(=O)c2sc3ccccc3c21	-8.83%	
CCC(=O)Nc1c(C(=O)N2CCN(c3ccc(F)cc3)CC2)oc2ccccc12	3.16%	
CCCCNc1ccc(-c2nc(-c3ccncc3)no2)cc1[N+](=O)[O-]	-0.547%	

SMILES	activity change, negative = inhibition	outcome
Cc1ccc(-c2nnc3c4ccccc4c(C)nn23)cc1NC(=O)c1cccc(Br)c1	7.56%	
COc1cccc(OCCn2c(-c3ccc(Br)cc3)nc3ccccc3c2=O)c1	4.47%	
O=C(CSc1n[nH]c(-c2ccccc2)n1)N1CCCCC1	-1.92%	
CCC1CN(S(=O)(=O)c2cc(-c3cc(C)no3)ccc2C)c2cc(C)ccc2O1 (centres undefined)	-0.193%	
CCc1ccc(CNC(=O)c2cc3cc4ccc(OC)cc4nc3o2)cc1	-5.03%	
CCOc1ccc(-n2nc3ccc(NC(=O)c4ccc(OC)c(Cl)c4)cc3n2)cc1	9.53%	
COc1ccccc1CNC(=O)c1ccc(NC(=O)N2CC(C)Sc3ccccc32)cc1 (centres undefined)	3.38%	
COc1ccc(Cc2nc3ccc(C(=O)NCc4ccc(OC)cc4OC)cc3o2)cc1	8.22%	
Cc1ccc(NC(=O)Cn2cnc3nc4c(cc3c2=O)CCCC4)cc1Cl	-6.55%	
O=C(c1ccc(Br)cc1)N(Cc1cccs1)c1ccc(F)cc1	3.55%	
O=C(CSc1nc2ccccc2nc1Cc1ccccc1)N1CCCCC1	-9.31%	
COc1ccc(-c2noc(CSc3nnc(-c4ccccc4)n3-c3ccc(F)cc3)n2)c(OC)c1	-0.281%	
CCCCc1nn2c(=O)cc(COC(=O)c3ccc(NC(=O)c4ccccc4C)cc3)nc2s1	-1.81%	
COc1cc(C(=O)NCC(c2ccc(Cl)cc2)N2CCOCC2)cc(OC)c1OC (centres undefined)	1.64%	
Cc1ccc(NC(=O)c2oc3ccccc3c2NC(=O)Cc2cccs2)cc1	-7.26%	
Cc1nn2c(=O)cc(COC(=O)c3cccc(NC(=O)COc4ccccc4Cl)c3)nc2s1		inactive
CC(C)(C)c1ccc(OCC(=O)N2CCC(c3nc4ccccc4s3)CC2)cc1		inactive
COc1ccccc1CNC(=O)CCCn1c(=O)c2ccccc2n(CC(=O)Nc2ccc(C)cc2Cl)c1=O	-9.25%	
COc1ccc(OC)c(NC(=O)C2CCN(S(=O)(=O)c3ccc(C)cc3)CC2)c1	-0.994%	
O=C(c1cnn(-c2ccc(F)cc2)c1-n1cccc1)N1CCN(c2ccc(F)cc2)CC1		inactive
COC(=O)c1c(NC(=O)CCCOc2ccccc2)sc2c1CCC(C)C2 (centres undefined)	9.76%	
CC(=O)Nc1cc(C(=O)NCc2ccc(F)cc2Cl)ccc1Sc1ccc(Cl)cc1	8.65%	
Cc1c(Cl)cccc1NC(=O)C(=O)NCCc1csc2nc(-c3ccccc3F)nn12		inactive
O=C(Cn1c(=O)n(Cc2ccccc2)c(=O)c2sc3ccccc3c21)Nc1ccccc1F	-5.67%	
